Reference: PubChem BioAssay (Tox21)
Records with an inconclusive call do not appear. A number with no mark means an inactive call. Calls come from the whole dose curve; as a rule, active = well fitted cell-killing curve with a large enough effect in the repeat runs; inconclusive = weak or mixed curves; inactive = flat fitted curve, though single readings scatter.

assay: qHTS assay to identify small molecule antagonists of the estrogen related receptor (ERR) signaling pathway - cell viability counter screen (AID 1224818); settings: ERR reporter cell line viability counter screen; series mostly up to 46.1 µM; viability change, negative = cytotoxic: at the top concentration
From the text: National Center for Advancing Translational Sciences [NCATS]
NIH Chemical Genomics Center [NCGC]
U.S. Environmental Protection Agency [EPA]
National Institutes of Environmental Health Sciences [NIEHS]
National Toxicology Program [NTP]
U.S. Food and Drug Administration [FDA]
Estrogen related receptors (ERRs), the first orphan nuclear receptors discovered, play an important role in the control of cellular energy metabolism. ERRs are required for high-energy production in response to the environmental challenges. ERR-alpha was also identified as an adverse marker for breast cancer progression; ERR-alpha-positive tumors have a poor prognosis. To screen and to identify environmental compounds that perturb the ERR signaling pathways could provide valuable information for potential therapeutic or preventive measures in the treatment of metabolic disease. To differentiate true ERR antagonists or agonist from cytotoxic substances, the assay is multiplexed with cell viability assay.
Tox21 Assay Protocol Summary:
The ERR cells were dispensed at 2,000 cells/5 ul/well in 1536-well white plates using a Multidrop dispenser. After the assay plates were incubated at a 37 C/5% CO2 incubator for 6 hours, 23 nL of compounds dissolved in DMSO, positive and negative controls or DMSO only was transferred to the assay plate by a pin tool. The plates were incubated at 37 C for 17.5 hours. 1 ul/well of CellTiter-Fluor reagent was added into the assay plates using a Flying Reagent Dispenser. After 30 min incubation at 37 C/5% CO2, the fluorescence intensity in the plates was measured using a ViewLux plate reader.
% is set by controls: 0 for no effect and ±100 for the full control effect.

Row | SMILES | viability change, negative = cytotoxic
1 | C[C@H](CS)C(=O)N1CCC[C@H]1C(=O)O | 8.15%
2 | Nc1cccc2c(N)cccc12 | -1.85% [at 92.2 µM]
3 | Cc1ccc(N(CC2=NCCN2)c2cccc(O)c2)cc1 | 1.25%
4 | CC(=O)C(C)=O | 12.3%
5 | CCN(CC)CCNC(=O)c1cc(Cl)c(N)cc1OC | 11%
6 | CC(=O)OC(C)C[N+](C)(C)C (stereo unspecified) | 16.6%
7 | CC12CC3CC(C)(C1)CC(N)(C3)C2 | -0.659%
8 | CC(CCc1ccc(O)cc1)NCCc1ccc(O)c(O)c1 (stereo unspecified) | 3.48%
9 | Nc1nc2ccc(OC(F)(F)F)cc2s1 | -7.77%
10 | O=NN(CCCl)C(=O)NCCCl | 8.74%
11 | O=C(O)/C=C/c1ccc(O)c(O)c1 | 9.07%
